# Source: PubChem BioAssay
# “And” between values parts separate entries of the source, which are not always exact repeats. Equal values may be shown once. The source made the active and inactive calls.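 Rule for the calls, unless noted: active = normalized viability below 100% at a tested concentration; inactive = the rest.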
# How the values were obtained:
# [1] = liver-stage malaria parasite growth inhibition, primary screen, cell-based, HepG2, luciferase luminescence, HepG2 viability (AID 624349; in the data active = parasite load remaining mostly below about 12%, no sharp cut-off; inactive = mostly above about 10%;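 note: 100% = mean of DMSO negative control wells on the same plate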); details: P. berghei liver stage in HepG2, luciferase luminescence, concentration not given here; parasite load remaining: stronger effect = lower value; viability: measured here: HepG2 viability without parasites
# [2] = stimulators of nuclear beta-catenin in C2C12, primary screen, imaging, WNT3A-conditioned medium, mouse C2C12, NPC library (AID 1117326; in the data active = nuclear beta-catenin stimulation mostly above about 4.2%, no sharp cut-off; inactive = mostly below about 10%); details: stronger effect = higher value
# [3] = stimulators of insulin release from INS-1E, primary screen, cell-based, 5 mM glucose, NPC library (AID 1117329;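 active = compound raises insulin release from rat beta cells at 5 mM glucose, no numeric limit stated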); details: rat INS-1E insulin secretion, at 10 µM, stronger effect = higher value
# [4] = growth inhibition of GSK3B-pretreated HCT116 cells – cell-based, CellTiter-Glo, 0.2 to 20 µM (AID 1117336;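 active = compounds lowering colon cancer cell viability after pretreatment blocking the GSK3B kinase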); details: HCT116 viability after GSK3B inhibitor, at 20 µM, stronger effect = higher value
# [5] = inhibition of endothelial tube formation, primary screen, imaging, VEGF stimulated, CD31 staining, tube area, NPC library (AID 1117340;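 active = compound that reduces growth-factor-driven endothelial tube area in a mixed cell culture, no cutoff stated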); details: VEGF-stimulated ADSC/ECFC co-culture, at 10 µM, stronger effect = higher value
# [6] = glucagon-like peptide 1 release enhancers, primary assay, NCI-H716 cell line, NPC library (AID 1117341;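 active = compound raises GLP1 secretion from the human gut endocrine cells, with no numeric limit stated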); details: NCI-H716 cells, at 10 µM, stronger effect = higher value
# [7] = HCT116 colon cancer cell growth inhibition, primary screen, CellTiter-Glo luminescence, NPC library (AID 1117342;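 active = compounds that lower survival of HCT116 colon cancer cells in the luminescence readout, no numeric limit stated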); details: at 20 µM (top of the series)
# [8] = CellTiter-Glo luminescent readout of SW480 viability loss, NPC library primary (AID 1117343;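 active = compounds that lower viability of the colon cancer cells in the luminescence readout, with no numeric limit stated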); details: CellTiter-Glo luminescence; at 20 µM (top of the series) unless noted
# [9] = decreased DLD-1 cellular survival, CellTiter-Glo luminescent readout, NPC compound collection, primary HTS (AID 1117346;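 active = compounds that lower survival of DLD-1 colon cancer cells in the luminescence readout, no cutoff given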); details: DLD-1 viability, CellTiter-Glo luminescence; at 20 µM (top of the series)
# [10] = differential killing of epithelial or mesenchymal cells, primary screen, imaging, PC-3E GFP, TEM4-18 mCherry, co-culture (AID 1345086;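 active = compounds killing one labelled cell type while sparing the other, by normalised counts and ratio limits, not self-fluorescent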;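 for all read-outs here: cells exposed to compound for 72 h before imaging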;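 for red/green cell ratio (normalised): normalised mesenchymal count divided by normalised epithelial count so high means epithelial killing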); details: imaging cell counts, at 1 µM; for red/green cell ratio (normalised): actives lie on both sides, counts scaled to control wells, 1 = unselective
# [11] = sensitizers of A549 cells to miR-34 induction, primary screen, imaging, A549 dox-inducible miR-34, nuclei and caspase counts (AID 1347080;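 active = compounds whose cell count with miR-34 switched on is under 0.7 times the count with it off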); details: A549 miR-34 inducible, Hoechst nuclei count, 48 h
# [12] = survival rescue of mitochondrial mutant cells in low glucose, primary screen, MELAS cybrids, Rieske KO mouse fibroblasts, CellTiter-Glo (AID 1508586;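 active = mean z-score across replicates of 1.96 or higher in either the MELAS or the Rieske mutant cell line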;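 note: z relative to plate mean and SD of compound and empty wells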)
# [13] = ovarian cancer cell viability with rucaparib, profiling panel, oncology-focused library, rucaparib conditional (AID 1508598); details: patient-derived ovarian cancer cells, CellTiter-Glo viability, 144 h, stronger effect = lower value
# [14] = target: NAD(+) hydrolase SARM1 (Homo sapiens) (UniProt Q6SZW1); experiment: SARM1 TIR NADase inhibitors, cell lysate, NAD-Glo luminescence (AID 1508614;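 active = compound whose remaining NAD level is above about 45 nM, limit read from the data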;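 note: higher remaining NAD means stronger inhibition of SARM1 NADase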); details: SAM-TIR HEK293T lysate NADase, at 1 µM, stronger effect = higher value
# [15] = measured here: epithelial PC-3E GFP cell survival
# [16] = measured here: mesenchymal TEM4-18 mCherry cell survival
# [17] = stronger effect = lower value, cell number ratio, induced over uninduced
# [18] = measured here: relative caspase fold change +Dox/-Dox
# [19] = measured here: total cells with miR-34 induction, stronger effect = lower value
# [20] = measured here: total cells without miR-34 induction
# [21] = MELAS cybrid survival, CellTiter-Glo 48 h, stronger effect = higher value
# [22] = Rieske KO mouse fibroblast survival, CellTiter-Glo 72 h
# Chain of NAD(+) hydrolase SARM1 (Homo sapiens) (Q6SZW1 whole entry, looked up): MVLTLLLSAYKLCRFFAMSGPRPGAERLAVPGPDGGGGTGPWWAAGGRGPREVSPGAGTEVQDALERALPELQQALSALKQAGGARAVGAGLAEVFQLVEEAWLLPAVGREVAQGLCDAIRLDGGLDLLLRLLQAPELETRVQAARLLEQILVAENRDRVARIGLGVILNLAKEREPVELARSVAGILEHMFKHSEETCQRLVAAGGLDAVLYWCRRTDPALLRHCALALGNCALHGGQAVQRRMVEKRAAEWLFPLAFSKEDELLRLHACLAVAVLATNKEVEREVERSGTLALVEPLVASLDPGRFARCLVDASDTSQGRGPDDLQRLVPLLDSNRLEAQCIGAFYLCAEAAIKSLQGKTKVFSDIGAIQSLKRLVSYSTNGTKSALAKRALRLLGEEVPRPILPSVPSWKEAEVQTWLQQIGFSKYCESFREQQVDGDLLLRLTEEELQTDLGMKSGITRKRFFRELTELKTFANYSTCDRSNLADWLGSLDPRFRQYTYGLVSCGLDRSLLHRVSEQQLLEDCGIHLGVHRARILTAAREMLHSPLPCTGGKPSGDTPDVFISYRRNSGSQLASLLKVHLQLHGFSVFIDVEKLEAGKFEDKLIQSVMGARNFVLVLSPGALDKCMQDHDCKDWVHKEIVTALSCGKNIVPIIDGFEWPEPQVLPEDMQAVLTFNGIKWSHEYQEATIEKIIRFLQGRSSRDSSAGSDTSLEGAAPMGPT
compound,measurement,setting,value
COc1c(C)c2c(c(O)c1C/C=C(\C)CCC(=O)OCCN1CCOCC1)C(=O)OC2,parasite load remaining,[1],10.4% (inactive)
same,viability,[1],140%
same,nuclear beta-catenin stimulation,[2]; at 10 µM,19.6% (inactive)
same,nuclear beta-catenin stimulation,"[2]; stimulation, at 2 µM",28.6%
same,insulin secretion stimulation,[3],1.7% (inactive)
same,viability decrease,[4],98.3% (active)
same,tube area decrease,[5],79.8% (active)
same,GLP1 secretion stimulation,[6],0.3% (inactive)
same,inhibition of viability,[7],83.9% (active)
same,viability decrease (inhibition),[8],71.8% (active)
same,viability decrease (inhibition),[9],53.3% (active)
same,red/green cell ratio (normalised),[10],0.71 (inactive)
same,normalised cell number,[10]; [15],1.24
same,normalised cell number,[10]; [16],0.88
same,fold change,[11]; [17],0.954 (inactive)
same,fold change,[11]; [18],1.15
same,cell count,[11]; [19],3090
same,cell count,[11]; [20],3240
same,z-score,[12]; [21],-0.954 (inactive)
same,z-score,[12]; [22],1.62
same,viability,"[13]; at 0.000305 µM, OCI-C5x cells, with rucaparib 10 µM, 100% = cells with rucaparib alone",104% (inactive)
same,viability,"[13]; at 0.000305 µM, OCI-C5x cells, without rucaparib",112% (inactive)
same,viability,"[13]; at 0.000305 µM, OCI-P5x cells, with rucaparib 20 µM, 100% = cells with rucaparib alone",90.9% (active)
same,viability,"[13]; at 0.000305 µM, OCI-P5x cells, without rucaparib",100% (inactive)
same,viability,"[13]; at 0.00122 µM, OCI-C5x cells, with rucaparib 10 µM, 100% = cells with rucaparib alone",119% (inactive)
same,viability,"[13]; at 0.00122 µM, OCI-C5x cells, without rucaparib",108% (inactive)
same,viability,"[13]; at 0.00122 µM, OCI-P5x cells, with rucaparib 20 µM, 100% = cells with rucaparib alone",95.2% (active)
same,viability,"[13]; at 0.00122 µM, OCI-P5x cells, without rucaparib",104% (inactive)
same,viability,"[13]; at 0.00488 µM, OCI-C5x cells, with rucaparib 10 µM, 100% = cells with rucaparib alone",122% (inactive)
same,viability,"[13]; at 0.00488 µM, OCI-C5x cells, without rucaparib",110% (inactive)
same,viability,"[13]; at 0.00488 µM, OCI-P5x cells, with rucaparib 20 µM, 100% = cells with rucaparib alone",101% (inactive)
same,viability,"[13]; at 0.00488 µM, OCI-P5x cells, without rucaparib",108% (inactive)
same,viability,"[13]; at 0.0195 µM, OCI-C5x cells, with rucaparib 10 µM, 100% = cells with rucaparib alone",115% (inactive)
same,viability,"[13]; at 0.0195 µM, OCI-C5x cells, without rucaparib",113% (inactive)
same,viability,"[13]; at 0.0195 µM, OCI-P5x cells, with rucaparib 20 µM, 100% = cells with rucaparib alone",108% (inactive)
same,viability,"[13]; at 0.0195 µM, OCI-P5x cells, without rucaparib",109% (inactive)
same,viability,"[13]; at 0.0781 µM, OCI-C5x cells, with rucaparib 10 µM, 100% = cells with rucaparib alone",146% (inactive)
same,viability,"[13]; at 0.0781 µM, OCI-C5x cells, without rucaparib",149% (inactive)
same,viability,"[13]; at 0.0781 µM, OCI-P5x cells, with rucaparib 20 µM, 100% = cells with rucaparib alone",107% (inactive)
same,viability,"[13]; at 0.0781 µM, OCI-P5x cells, without rucaparib",87.7% (active)
same,viability,"[13]; at 0.313 µM, OCI-C5x cells, with rucaparib 10 µM, 100% = cells with rucaparib alone",172% (inactive)
same,viability,"[13]; at 0.313 µM, OCI-C5x cells, without rucaparib",147% (inactive)
same,viability,"[13]; at 0.313 µM, OCI-P5x cells, with rucaparib 20 µM, 100% = cells with rucaparib alone",89.1% (active)
same,viability,"[13]; at 0.313 µM, OCI-P5x cells, without rucaparib",63.2% (active)
same,viability,"[13]; at 1.25 µM, OCI-C5x cells, with rucaparib 10 µM, 100% = cells with rucaparib alone",157% (inactive)
same,viability,"[13]; at 1.25 µM, OCI-C5x cells, without rucaparib",110% (inactive)
same,viability,"[13]; at 1.25 µM, OCI-P5x cells, with rucaparib 20 µM, 100% = cells with rucaparib alone",74.3% (active)
same,viability,"[13]; at 1.25 µM, OCI-P5x cells, without rucaparib",42.1% (active)
same,viability,"[13]; at 5 µM, OCI-C5x cells, with rucaparib 10 µM, 100% = cells with rucaparib alone",69% (active)
same,viability,"[13]; at 5 µM, OCI-C5x cells, without rucaparib",52.7% (active)
same,viability,"[13]; at 5 µM, OCI-P5x cells, with rucaparib 20 µM, 100% = cells with rucaparib alone",52.6% (active)
same,viability,"[13]; at 5 µM, OCI-P5x cells, without rucaparib",30.9% (active)
same,remaining NAD,[14],10 nM (inactive)
CCCN(CCC)CCc1cccc2c1CC(=O)N2,parasite load remaining,[1],55.3% (inactive)
same,viability,[1],102%
same,nuclear beta-catenin stimulation,[2]; at 10 µM,2.8% (inactive)
same,nuclear beta-catenin stimulation,"[2]; stimulation, at 2 µM",1.5%
same,insulin secretion stimulation,[3],2.8% (inactive)
same,viability decrease,[4],8% (inactive)
same,tube area decrease,[5],-10% (inactive)
same,GLP1 secretion stimulation,[6],3.9% (inactive)
same,inhibition of viability,[7],21.3% (inactive)
same,viability decrease (inhibition),[8],29.8% (inactive)
same,viability decrease (inhibition),[9],26.9% (inactive)
same,red/green cell ratio (normalised),[10],1.06 (inactive)
same,normalised cell number,[10]; [15],0.99
same,normalised cell number,[10]; [16],1.05
same,fold change,[11]; [17],0.948 (inactive) and 0.94 (inactive) and 0.88 (inactive)
same,fold change,[11]; [18],1.29 and 1.47 and 5.03
same,cell count,[11]; [19],9580 and 9680 and 11700
same,cell count,[11]; [20],10100 and 10300 and 13300
same,z-score,[12]; [21],0.118 (inactive) and -0.361 (inactive)
same,z-score,[12]; [22],0.253 and -0.254
same,remaining NAD,[14],10 nM (inactive)
CCCCCCCCCCCCCCCCCCCCCCO,parasite load remaining,[1],85.5% (inactive)
same,viability,[1],109%
same,nuclear beta-catenin stimulation,[2]; at 10 µM,3.4% (inactive)
same,nuclear beta-catenin stimulation,"[2]; stimulation, at 2 µM",2.9%
same,insulin secretion stimulation,[3],-2.5% (inactive)
same,viability decrease,[4],-7.2% (inactive)
same,tube area decrease,[5],-8.1% (inactive)
same,GLP1 secretion stimulation,[6],1.1% (inactive)
same,inhibition of viability,[7],-36.7% (inactive)
same,viability decrease (inhibition),[8],16.6% (inactive)
same,viability decrease (inhibition),[9],7.8% (inactive)
same,red/green cell ratio (normalised),[10],1.1 (inactive)
same,normalised cell number,[10]; [15],0.99
same,normalised cell number,[10]; [16],1.09
same,fold change,[11]; [17],0.841 (inactive)
same,fold change,[11]; [18],5.17
same,cell count,[11]; [19],10500
same,cell count,[11]; [20],12500
same,remaining NAD,[14],10 nM (inactive)
